The record followed here is PubChem BioAssay.

Results filed as inconclusive are left out. Active and inactive are the calls of the source.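 How the source made its calls, unless noted: active means percent response above a set limit, the screen-wide mean plus 3 SD (cut at about 130% in these data); inactive means the rest.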

A short description of test [1]: yeast TOR pathway RPL19A-GFP modulators, primary screen, cell-based, S. cerevisiae, multiplex flow cytometry (AID 1862; in the data active means percent of DMSO control GFP below about 86%;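 further: lower values mimic rapamycin by blocking the RPL19A rise seen in DMSO cells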). The note with it: S. cerevisiae RPL19A-GFP strain, flow cytometry fluorescence, 3 h; at 10 µM; stronger effect = lower value.
Test [2] in a line: modulators of MEP2-GFP levels in yeast, primary screen, S. cerevisiae, multiplex flow cytometry (AID 1867;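 active means GFP response, as percent of the DMSO control, above the screen-wide mean plus 3 SD, about 139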;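 further: median GFP channel fluorescence of barcode-gated MEP2-GFP cells measured by flow cytometry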). The settings on record: S. cerevisiae MEP2-GFP strain, 3 h, at 10 µM, stronger effect = higher value, 100% means same as DMSO wells. On the technique in general: A flow cytometer gives signals particle by particle.
Test [3] in a line: modulators of CIT2-GFP expression in yeast, primary screen, S. cerevisiae, GFP fusion, multiplex flow cytometry (AID 1870).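 Further: barcoded CIT2-GFP strain pooled with four other GFP strains with rapamycin as positive control; median GFP fluorescence per well over plate mean of DMSO wells so 100% = DMSO.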 The settings on record: 3 h, at 10 µM, stronger effect = higher value.
The nature of test [4]: modulators of LAP4-GFP expression in yeast, primary screen, S. cerevisiae, multiplex flow cytometry (AID 1873;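 active means GFP signal, as percent of the solvent control, above the screen mean plus 3 SD, about 149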). The settings on record: 3 h, at 10 µM, stronger effect = higher value.
Test [5] is described as follows: modulators of AGP1-GFP expression in yeast TOR pathway, primary screen, cell-based, multiplex flow cytometry, S. cerevisiae (AID 1887;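 active means GFP signal above the screen-wide mean plus 3 SD, that is over about 124.5% of the solvent control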;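 further: AGP1-GFP fusion strain of S. cerevisiae within a five-strain barcoded multiplex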). The settings on record: 3 h, at 10 µM, stronger effect = higher value.
The nature of test [6]: inhibitors of CD8+ T cell-vesicle binding, pilot screen, LFA-1/ICAM-1 modulator project, MLPCN validation set, flow cytometry (AID 2523;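 active means response below a set limit, under 55% cells CD8-positive and vesicle-bound, and CD8 cells' 90th-percentile brightness under 279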;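 on vesicle binding response: mean PE anti-B7-1 fluorescence of CD8+ cells relative to row control; 100% = QL9-loaded vesicles with DMSO vehicle in the same plate row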). The note with it: 2C mouse CD8+ T cells, at 7 µM, stronger effect = lower value; double positive events: measured here: CD8+/vesicle+ event percentage.
For test [7], the target named is Integrin beta-1 (Homo sapiens) + Integrin alpha-4 (Homo sapiens) (UniProt P13612+P05556). Put plainly: inhibition of HUTS-21 binding to VLA-4, pilot screen, VLA-4 allosteric modulator project, U937 cells, HUTS-21 mAb, flow cytometry, validation set (AID 2674;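 active means inhibition above 50%, about 3 SD of the validation set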;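 further: antibody binding induced by the VLA-4 ligand LDV present at three times its Kd; 0% = LDV ligand with antibody and no compound and 100% = antibody without LDV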). The note with it: HUTS-21 LIBS mAb binding, at 6.7 µM, stronger effect = higher value, binding induced by LDV ligand.

Test [8] is described as follows: superoxide lowering in aged yeast cells, pilot screen, validation compound set (AID 2706;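 active means superoxide response below 65% of plate, a cut near 3 SD across the whole screen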;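 further: yeast exposed to compound for one week at 30 degrees C before staining; 100% = mean of all compound wells on the same plate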). The settings on record: S. cerevisiae aging, superoxide DHE fluorescence; at 10 µM; stronger effect = lower value.
In test [9] the target is Beta-adrenergic receptor kinase 1 (Homo sapiens) (UniProt P25098). The experiment in a line: GRK2 binders displacing RNA aptamer, biochemical, validation, human GRK2, bead flow cytometry (AID 488806;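 active means aptamer binding inhibition above 30%, about 3 SD of noise from non-fluorescent compounds; inactive means inhibition at or below 30%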). The note with it: bead-bound GRK2, FAM-aptamer displacement, at 10 µM, stronger effect = higher value.
Test [10] has as its target Beta-2 adrenergic receptor (Homo sapiens) (UniProt P07550). The experiment in a line: beta2AR agonists driving receptor internalization, pilot screen, cell-based, FAP fluorogen, flow cytometry, validation set (AID 504459;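 active means percent response above 42, roughly 3 SD of non-fluorescent test compounds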;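 further: agonist-driven loss of surface beta2AR via internalization measured by FAP dye flow cytometry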). The settings on record: Am2.2-beta2AR cells, FAP surface receptor flow cytometry; at 10 µM; stronger effect = higher value.
Test [11] concerns the target AP-2 complex subunit beta (Homo sapiens) (UniProt P63010). Put plainly: inhibitors of arrestin peptide binding to AP2, pilot screen, biochemical, validation set, GST-AP2 beads, flow cytometry (AID 504541;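 active means inhibition above 54%, about 3 SD of non-fluorescent compounds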;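 further: AP2 carries R879A mutation and is captured from E. coli lysate; bead-bound FITC arrestin peptide fluorescence measuring arrestin peptide binding to AP2; 0% = DMSO wells and 100% = excess unlabeled arrestin peptide control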). The settings on record: FITC arrestin peptide, at 10 µM, stronger effect = higher value, AP2 beta2 appendage fragment, R879A mutant.
A short description of test [12]: yeast V-ATPase proton transport modulators, S. cerevisiae, pHLuorin, HTS validation (AID 504600; in the data active means response above about 15%;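 further: plate controls were DMSO for no effect and reference compound for full effect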). The note with it: S. cerevisiae pHLuorin cytosolic pH, at 10 µM, stronger effect = higher value.
In test [13] the test system is anti-desmoglein-3 scFv antibody binding to human DSG3. The experiment in a line: inhibitors of anti-DSG3 scFv binding to DSG3, pilot screen, biochemical, validation compound set, bead-based, flow cytometry (AID 588368;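 active means binding below the plate cutoff, the plate median minus 3 SD, with a reading above zero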;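 further: signal is the median channel fluorescence of bead-bound GFP antibody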). The settings on record: Protein G beads, DSG3-Fc, scFv-GFP binding, at 10 µM, stronger effect = lower value.
A short description of test [14]: inhibitors of fungal efflux pumps CDR1, CDR2, MDR1, pilot screen, validation compound set, multiplex, phenotypic (AID 588506;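 active means efflux inhibition above 0.42, the validation set average plus 4 SD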;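 further: Nile Red retained in cells so higher fluorescence means more efflux inhibition; 0 = negative control wells and 1 = enniatin B 25 µM full block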). The note with it: S. cerevisiae pump-expressing triplex, Nile Red efflux flow cytometry; at 10 µM; stronger effect = higher value; the pumps come from Candida albicans.
Test [15] addresses ATP-binding cassette sub-family B member 6 (Homo sapiens) (UniProt Q9NP58). The experiment in a line: ABCB6 transporter inhibitors, pilot screen, K562-ABCB6 cells, flow cytometry, validation set (AID 588550;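 active means inhibition above the screen-wide mean plus 3 SD, about 51%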;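 further: 0% = DMSO wells and 100% = benzethonium chloride 70 µM positive control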). The note with it: K562-ABCB6 porphyrin accumulation, 1 h, at 10 µM, stronger effect = higher value.
A short description of test [16]: promoters of myeloid differentiation in arrested cells, primary screen, cell-based, GFP/MAC1 double positive, flow cytometry, validation set (AID 588685;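 active means differentiation response of at least 50%, scaled between solvent and reference control, from cells with both markers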;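 further: compound exposure lasts four days before antibody staining and flow analysis; 0% = DMSO wells and 100% = 5 µM fulvestrant positive control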). The note with it: ER-HoxA9 marrow cells, stronger effect = higher value, normalized: vehicle 0, fulvestrant 100.

Beta-adrenergic receptor kinase 1 (Homo sapiens), sequence (P25098 whole entry, looked up): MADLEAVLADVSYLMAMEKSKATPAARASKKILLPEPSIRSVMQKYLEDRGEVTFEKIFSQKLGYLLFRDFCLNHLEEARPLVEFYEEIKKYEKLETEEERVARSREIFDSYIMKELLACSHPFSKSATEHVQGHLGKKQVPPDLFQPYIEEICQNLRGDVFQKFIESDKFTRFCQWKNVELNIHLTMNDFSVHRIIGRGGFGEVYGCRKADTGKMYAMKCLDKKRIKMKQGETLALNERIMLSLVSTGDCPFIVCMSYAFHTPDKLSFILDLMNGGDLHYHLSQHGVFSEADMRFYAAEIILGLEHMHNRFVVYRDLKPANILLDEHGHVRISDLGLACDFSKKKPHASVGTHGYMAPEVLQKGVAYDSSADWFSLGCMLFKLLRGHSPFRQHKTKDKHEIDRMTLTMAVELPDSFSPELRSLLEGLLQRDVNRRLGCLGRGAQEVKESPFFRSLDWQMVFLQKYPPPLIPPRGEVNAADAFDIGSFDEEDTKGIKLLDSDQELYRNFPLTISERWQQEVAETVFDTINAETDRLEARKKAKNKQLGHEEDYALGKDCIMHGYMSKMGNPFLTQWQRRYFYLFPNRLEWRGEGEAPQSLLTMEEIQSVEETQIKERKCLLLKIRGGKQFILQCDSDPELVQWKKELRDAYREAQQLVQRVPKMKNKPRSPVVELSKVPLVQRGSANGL
Beta-2 adrenergic receptor (Homo sapiens), sequence (P07550 whole entry, looked up): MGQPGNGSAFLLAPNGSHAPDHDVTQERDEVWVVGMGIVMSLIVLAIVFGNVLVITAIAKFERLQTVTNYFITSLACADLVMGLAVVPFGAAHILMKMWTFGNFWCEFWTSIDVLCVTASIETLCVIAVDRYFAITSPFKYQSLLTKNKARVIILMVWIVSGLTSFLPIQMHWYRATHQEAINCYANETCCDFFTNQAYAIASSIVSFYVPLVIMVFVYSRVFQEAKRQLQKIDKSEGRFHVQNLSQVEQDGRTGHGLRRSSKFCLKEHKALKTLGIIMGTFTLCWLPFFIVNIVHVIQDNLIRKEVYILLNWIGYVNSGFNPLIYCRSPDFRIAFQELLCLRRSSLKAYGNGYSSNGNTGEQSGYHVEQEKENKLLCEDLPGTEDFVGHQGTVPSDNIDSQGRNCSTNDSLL
ATP-binding cassette sub-family B member 6 (Homo sapiens), sequence (Q9NP58 whole entry, looked up): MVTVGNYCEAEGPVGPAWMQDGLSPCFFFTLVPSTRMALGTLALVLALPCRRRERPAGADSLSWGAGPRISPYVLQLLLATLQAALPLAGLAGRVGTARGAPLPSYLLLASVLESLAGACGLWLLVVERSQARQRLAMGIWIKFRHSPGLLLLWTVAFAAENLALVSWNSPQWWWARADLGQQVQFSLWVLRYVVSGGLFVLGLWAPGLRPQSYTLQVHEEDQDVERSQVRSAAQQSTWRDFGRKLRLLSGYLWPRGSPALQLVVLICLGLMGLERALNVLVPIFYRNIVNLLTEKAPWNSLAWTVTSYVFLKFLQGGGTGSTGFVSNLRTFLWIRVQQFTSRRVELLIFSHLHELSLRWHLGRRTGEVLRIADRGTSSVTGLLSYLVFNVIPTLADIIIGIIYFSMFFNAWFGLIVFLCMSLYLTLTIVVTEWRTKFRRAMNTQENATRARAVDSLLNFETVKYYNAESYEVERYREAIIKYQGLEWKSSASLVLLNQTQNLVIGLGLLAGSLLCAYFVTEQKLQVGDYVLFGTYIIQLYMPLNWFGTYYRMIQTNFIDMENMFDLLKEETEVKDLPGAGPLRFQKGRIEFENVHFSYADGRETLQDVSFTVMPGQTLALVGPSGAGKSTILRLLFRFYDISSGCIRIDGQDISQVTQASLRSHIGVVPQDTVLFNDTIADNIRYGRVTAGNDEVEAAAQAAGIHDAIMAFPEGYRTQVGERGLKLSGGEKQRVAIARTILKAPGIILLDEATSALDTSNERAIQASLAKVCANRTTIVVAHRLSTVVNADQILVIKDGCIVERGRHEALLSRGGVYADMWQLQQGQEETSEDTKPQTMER
Integrin beta-1 (Homo sapiens) + Integrin alpha-4 (Homo sapiens), sequence (P05556 whole entry, looked up): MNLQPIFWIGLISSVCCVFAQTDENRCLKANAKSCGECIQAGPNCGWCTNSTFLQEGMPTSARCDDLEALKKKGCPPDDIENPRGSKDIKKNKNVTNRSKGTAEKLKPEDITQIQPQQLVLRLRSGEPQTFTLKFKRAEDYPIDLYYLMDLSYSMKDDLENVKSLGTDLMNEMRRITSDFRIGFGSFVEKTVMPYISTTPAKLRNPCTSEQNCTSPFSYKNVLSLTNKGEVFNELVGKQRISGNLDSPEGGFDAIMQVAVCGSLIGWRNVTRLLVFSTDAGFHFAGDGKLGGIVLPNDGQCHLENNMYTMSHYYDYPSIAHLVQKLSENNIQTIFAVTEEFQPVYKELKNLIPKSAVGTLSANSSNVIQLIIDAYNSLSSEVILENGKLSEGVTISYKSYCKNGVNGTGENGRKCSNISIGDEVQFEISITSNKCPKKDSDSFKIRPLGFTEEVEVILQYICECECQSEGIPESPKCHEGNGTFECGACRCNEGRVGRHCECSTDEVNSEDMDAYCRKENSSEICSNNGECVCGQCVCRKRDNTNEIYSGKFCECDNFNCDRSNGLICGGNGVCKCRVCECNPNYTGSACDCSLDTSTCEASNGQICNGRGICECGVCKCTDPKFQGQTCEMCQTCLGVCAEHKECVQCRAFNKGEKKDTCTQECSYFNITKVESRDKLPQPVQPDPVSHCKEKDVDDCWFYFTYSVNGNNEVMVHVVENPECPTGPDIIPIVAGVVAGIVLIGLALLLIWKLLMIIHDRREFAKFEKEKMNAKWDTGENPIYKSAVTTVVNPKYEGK
Integrin beta-1 (Homo sapiens) + Integrin alpha-4 (Homo sapiens), sequence (P13612 whole entry, looked up): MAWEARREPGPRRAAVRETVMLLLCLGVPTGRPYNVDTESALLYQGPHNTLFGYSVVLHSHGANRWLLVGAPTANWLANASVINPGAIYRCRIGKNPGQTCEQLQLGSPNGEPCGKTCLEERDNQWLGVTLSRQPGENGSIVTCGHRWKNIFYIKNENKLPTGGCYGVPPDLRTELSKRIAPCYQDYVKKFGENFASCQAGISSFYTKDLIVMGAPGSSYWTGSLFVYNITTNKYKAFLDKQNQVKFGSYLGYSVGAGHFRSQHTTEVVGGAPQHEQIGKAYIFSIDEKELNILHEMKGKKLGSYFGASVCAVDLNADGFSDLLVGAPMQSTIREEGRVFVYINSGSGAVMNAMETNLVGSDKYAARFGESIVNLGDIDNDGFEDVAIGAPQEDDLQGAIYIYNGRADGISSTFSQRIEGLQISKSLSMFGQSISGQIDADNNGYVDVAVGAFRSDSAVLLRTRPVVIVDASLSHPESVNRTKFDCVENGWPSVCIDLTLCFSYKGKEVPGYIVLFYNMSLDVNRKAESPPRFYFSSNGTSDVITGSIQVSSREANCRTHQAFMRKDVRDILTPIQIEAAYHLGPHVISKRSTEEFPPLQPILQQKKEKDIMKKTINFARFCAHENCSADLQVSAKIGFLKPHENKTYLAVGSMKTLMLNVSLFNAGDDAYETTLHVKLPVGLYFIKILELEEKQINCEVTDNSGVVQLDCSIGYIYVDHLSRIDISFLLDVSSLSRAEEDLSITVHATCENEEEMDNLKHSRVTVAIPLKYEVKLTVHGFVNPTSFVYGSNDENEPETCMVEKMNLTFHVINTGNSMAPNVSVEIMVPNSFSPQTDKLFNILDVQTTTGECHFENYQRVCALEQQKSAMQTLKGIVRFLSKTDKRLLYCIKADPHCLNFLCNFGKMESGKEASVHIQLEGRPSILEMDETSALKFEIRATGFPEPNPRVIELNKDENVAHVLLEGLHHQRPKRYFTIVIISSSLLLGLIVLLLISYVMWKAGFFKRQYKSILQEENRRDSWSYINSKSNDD
AP-2 complex subunit beta (Homo sapiens), sequence (P63010 whole entry, looked up, the tested form may be a part, one chain of several): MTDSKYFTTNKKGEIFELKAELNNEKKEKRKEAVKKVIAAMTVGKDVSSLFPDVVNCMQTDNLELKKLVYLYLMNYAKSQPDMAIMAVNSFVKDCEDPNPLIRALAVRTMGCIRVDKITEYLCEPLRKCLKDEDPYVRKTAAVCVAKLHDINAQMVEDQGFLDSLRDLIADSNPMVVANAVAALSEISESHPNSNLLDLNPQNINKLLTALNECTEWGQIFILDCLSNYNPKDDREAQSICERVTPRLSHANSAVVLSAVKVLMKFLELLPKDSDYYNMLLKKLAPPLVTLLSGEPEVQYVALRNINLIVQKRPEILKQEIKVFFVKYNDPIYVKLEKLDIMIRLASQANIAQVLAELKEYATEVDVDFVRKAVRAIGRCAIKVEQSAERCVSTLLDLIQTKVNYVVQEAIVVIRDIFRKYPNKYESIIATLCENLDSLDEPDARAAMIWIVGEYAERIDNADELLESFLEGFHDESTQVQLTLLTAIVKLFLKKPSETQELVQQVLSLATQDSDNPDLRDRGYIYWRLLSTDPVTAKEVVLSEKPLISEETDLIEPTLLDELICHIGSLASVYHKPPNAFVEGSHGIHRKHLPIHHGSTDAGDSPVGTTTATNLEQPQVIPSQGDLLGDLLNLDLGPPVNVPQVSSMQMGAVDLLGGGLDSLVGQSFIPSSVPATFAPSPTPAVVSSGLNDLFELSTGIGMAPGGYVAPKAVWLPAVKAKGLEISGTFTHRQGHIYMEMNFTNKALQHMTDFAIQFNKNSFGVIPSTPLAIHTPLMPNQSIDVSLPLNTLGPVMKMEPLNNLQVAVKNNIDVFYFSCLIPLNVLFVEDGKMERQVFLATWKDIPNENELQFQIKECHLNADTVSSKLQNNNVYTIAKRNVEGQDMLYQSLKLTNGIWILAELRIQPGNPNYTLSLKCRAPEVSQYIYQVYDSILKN

Broadly, the inhibition is the change of the read-out against control, counted positive when it falls. Consider `CC1=CC(=O)c2ccccc2C1=O`, for which the percent of DMSO control GFP in [1] is 101% (inactive). Further, the GFP response vs DMSO in test [2] was 104% (inactive); in [4] it was 94.8% (inactive). In [3], the percent response of DMSO control is 94.5% (inactive). Moreover, in [5], the GFP response, % of DMSO is 91.1% (inactive). The molecule further had a double positive events in test [6] of 60.8%. Moreover, the vesicle binding response in test [6] is 105% (inactive). The inhibition in test [7] is -5.11% (inactive); in test [11], -9.12% (inactive); in test [15], 1% (inactive). Further, the superoxide response (% of plate) in test [8] is 108% (inactive). The aptamer binding inhibition in test [9] was 1% (inactive). Moreover, the response in [10] was 22.2% (inactive); in [12], 1.78% (inactive). Also, the binding (% of control) in test [13] was 102% (inactive). Moreover, the efflux inhibition (fraction of control) in test [14] is -0.21 (inactive). Further, the differentiation response in [16] was 14.4% (inactive).

In the case of `O=C1C2CC=C(Cl)CC2C(=O)N1CCc1c[nH]c2ccccc12` (stereo unspecified), the percent of DMSO control GFP in [1] is 90.2% (inactive). For the same molecule, the GFP response vs DMSO in [2] was 108% (inactive); in test [4], 80.9% (inactive). In test [3], the percent response of DMSO control is 104% (inactive). The GFP response, % of DMSO in [5] was 97.5% (inactive). For the same molecule, the double positive events in test [6] came out at 55.5%. In addition, the vesicle binding response in [6] was 129% (inactive). Besides, the inhibition in [7] is 16.2% (inactive); in test [11], 0.6% (inactive); in [15] it was 12% (inactive). The superoxide response (% of plate) in test [8] is 114% (inactive). The aptamer binding inhibition in test [9] was 8% (inactive). Also, the figures for the response in [10] and in [12] were -5.28% (inactive) and -1.1% (inactive), respectively. In test [13], the binding (% of control) is 103% (inactive). Besides, in test [14], the efflux inhibition (fraction of control) was 0.09 (inactive). The differentiation response in test [16] was -12.3% (inactive).

`CN1CCCN=C1COC(=O)C(O)(c1ccccc1)C1CCCCC1` (stereo unspecified): the percent of DMSO control GFP in test [1] was 103% (inactive). Also, the GFP response vs DMSO in test [2] is 107% (inactive); in [4], 92.7% (inactive). Besides, the percent response of DMSO control in test [3] was 93.1% (inactive). For the same molecule, the GFP response, % of DMSO in test [5] is 96.5% (inactive). In test [6], the double positive events turned out to be 64%. Also, the vesicle binding response in test [6] was 205% (inactive). Also, the results for the inhibition in [7], in [11] and in [15] were 7.85% (inactive), 12.1% (inactive) and -5% (inactive), respectively. In [8], the superoxide response (% of plate) is 98.5% (inactive). In addition, the aptamer binding inhibition in test [9] is 6% (inactive). Moreover, the response was 3.5% (inactive) in [10] and 4.32% (inactive) in [12]. Moreover, in [13], the binding (% of control) is 91.9% (inactive). Also, the efflux inhibition (fraction of control) in [14] is -0.14 (inactive). In addition, the differentiation response in test [16] was 5.13% (inactive).

As for `CCN1C(=O)C(CC(=O)Nc2ccc(OC)cc2)N(CCc2ccc(F)cc2)C1=S` (stereo unspecified), the percent of DMSO control GFP in test [1] was 96.9% (inactive). Further, the GFP response vs DMSO in test [2] is 98.5% (inactive); in test [4], 124% (inactive). Moreover, the percent response of DMSO control in test [3] was 93.9% (inactive). For the same molecule, the GFP response, % of DMSO in test [5] is 96.2% (inactive). The double positive events in test [6] was 60.7%. Besides, the vesicle binding response in [6] is 292% (inactive). For the same molecule, the inhibition is -3.16% (inactive) in [7], 50.8% (inactive) in test [11] and 3% (inactive) in [15]. In addition, in [8], the superoxide response (% of plate) is 102% (inactive). The aptamer binding inhibition in test [9] was 2% (inactive). The values for the response in test [10] and in test [12] were 5.66% (inactive) and -3.51% (inactive), respectively. Moreover, in test [13], the binding (% of control) was 102% (inactive). In test [14], the efflux inhibition (fraction of control) is 0.19 (inactive). Besides, the differentiation response in [16] is 8.8% (inactive).

In the case of `O=C(O)CCCCCCNC(=O)c1cncc(O)c1`, the percent of DMSO control GFP in test [1] was 104% (inactive). The GFP response vs DMSO was 107% (inactive) in [2] and 113% (inactive) in test [4]. Further, in test [3], the percent response of DMSO control is 105% (inactive). Also, the GFP response, % of DMSO in [5] was 115% (inactive). Besides, the double positive events in test [6] was 63.9%. In [6], the vesicle binding response is 153% (inactive). For the same molecule, the inhibition is 13.4% (inactive) in test [7], 12.7% (inactive) in [11] and -5% (inactive) in test [15]. Besides, the superoxide response (% of plate) in test [8] was 112% (inactive). For the same molecule, the aptamer binding inhibition in test [9] was 7% (inactive). For the same molecule, the response in [10] was -25.8% (inactive); in test [12], -3.09% (inactive). Besides, the binding (% of control) in [13] was 97.3% (inactive). The efflux inhibition (fraction of control) in test [14] is 0 (inactive). In test [16], the differentiation response was -4% (inactive).

In the case of `CC(C)CCC1(CCNC(C)c2cccs2)CCOC(C)(C)C1` (stereo unspecified), in test [1], the percent of DMSO control GFP was 102% (inactive). The values for the GFP response vs DMSO in test [2] and in test [4] were 108% (inactive) and 93.3% (inactive), respectively. In [3], the percent response of DMSO control is 97.8% (inactive). In test [5], the GFP response, % of DMSO was 101% (inactive). This molecule gave a double positive events in [6] of 58.8%. The vesicle binding response in test [6] is 1220% (inactive). The inhibition in [7] was -6.68% (inactive); in test [11], 1.09% (inactive); in test [15], 2% (inactive). For the same molecule, the superoxide response (% of plate) in test [8] is 96.5% (inactive). For the same molecule, in test [9], the aptamer binding inhibition is 0% (inactive). Further, the response in test [10] was 8.29% (inactive); in [12], -1.06% (inactive). The binding (% of control) in [13] is 98.5% (inactive). The efflux inhibition (fraction of control) in [14] was -0.17 (inactive). In addition, the differentiation response in [16] is 1.22% (inactive).

In the case of `COc1ccc(NC(=O)N2CCCCC2c2cccnc2)cc1` (stereo unspecified), in [1], the percent of DMSO control GFP was 98.9% (inactive). Moreover, the GFP response vs DMSO is 105% (inactive) in test [2] and 109% (inactive) in test [4]. Besides, the percent response of DMSO control in test [3] is 99% (inactive). Further, the GFP response, % of DMSO in test [5] is 105% (inactive). Further, in test [6], the double positive events amounted to 59.7%. In addition, in test [6], the vesicle binding response was 454% (inactive). The inhibition was 7.4% (inactive) in test [7], 0.21% (inactive) in test [11] and -2% (inactive) in test [15]. The superoxide response (% of plate) in [8] is 116% (inactive). Also, the aptamer binding inhibition in [9] was 7% (inactive). Also, the values for the response in [10] and in [12] were -25.6% (inactive) and 3.03% (inactive), respectively. Besides, the binding (% of control) in [13] is 103% (inactive). Besides, the efflux inhibition (fraction of control) in [14] is 0 (inactive). Also, the differentiation response in test [16] was -18.8% (inactive).

Take `COc1ccc2cc(C(=O)OC(C)C)sc(=O)c2c1OC`: in test [1], the percent of DMSO control GFP is 106% (inactive). Besides, the GFP response vs DMSO is 98.6% (inactive) in test [2] and 121% (inactive) in test [4]. The percent response of DMSO control in [3] was 95.1% (inactive). Besides, the GFP response, % of DMSO in test [5] was 106% (inactive). Further, the double positive events in [6] was 61.9%. In test [6], the vesicle binding response was 220% (inactive). For the same molecule, the inhibition in [7] was 3.99% (inactive); in test [11], -1.55% (inactive); in test [15] it was 4% (inactive). For the same molecule, in test [8], the superoxide response (% of plate) is 112% (inactive). Also, the aptamer binding inhibition in [9] was 0% (inactive). The response in test [10] is -12.6% (inactive); in test [12], -19.1% (inactive). For the same molecule, the binding (% of control) in test [13] is 85.1% (inactive). The efflux inhibition (fraction of control) in test [14] is 0 (inactive). In addition, the differentiation response in test [16] was 11.8% (inactive).
